Vif-APOBEC3G blk = qHTS for Inhibitors of Vif-A3G Interactions: qHTS | 410,000 compounds, 0.076% hits | Potency, µM (top dose mostly 46.1 µM), without a hit: at the top dose activity, negative = active, usual class: inhibitors | DNA dC->dU-editing enzyme APOBEC-3G (Homo sapiens), Q9HC16 | HeLa A3G-eYFP + Vif (tagged APOBEC3G with the HIV-1 protein that degrades it), YFP fluorescence, overnight; note: potency is the fitted concentration of half-maximal effect; % is set by controls: 0 for no effect and ±100 for the full control effect; nearly all actives have a fitted effect of over 60% in size
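Read-out is eYFP fluorescence (Ex 488/Em 500-530) from Vif-expressing HeLa A3G-eYFP cells; more signal means A3G escaped Vif-mediated degradation. Cells plated overnight, compound pinned in, incubated overnight at 37 deg C.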
GLS inhibitor = qHTS for Inhibitors of Glutaminase (GLS); Glutaminase kidney isoform, mitochondrial (Homo sapiens), O94925; GLS enzymatic activity, qHTS titration; Potency, µM (doses to about 45.5 µM), without a hit: at the highest dose activity change, negative = inhibition, usual class: inhibitors; 410,000 compounds, 0.21% hits; note: potency is the fitted concentration of half-maximal effect; % is set by controls: 0 for no effect and ±100 for the full control effect
Target sequence (O94925 whole entry, looked up, canonical isoform): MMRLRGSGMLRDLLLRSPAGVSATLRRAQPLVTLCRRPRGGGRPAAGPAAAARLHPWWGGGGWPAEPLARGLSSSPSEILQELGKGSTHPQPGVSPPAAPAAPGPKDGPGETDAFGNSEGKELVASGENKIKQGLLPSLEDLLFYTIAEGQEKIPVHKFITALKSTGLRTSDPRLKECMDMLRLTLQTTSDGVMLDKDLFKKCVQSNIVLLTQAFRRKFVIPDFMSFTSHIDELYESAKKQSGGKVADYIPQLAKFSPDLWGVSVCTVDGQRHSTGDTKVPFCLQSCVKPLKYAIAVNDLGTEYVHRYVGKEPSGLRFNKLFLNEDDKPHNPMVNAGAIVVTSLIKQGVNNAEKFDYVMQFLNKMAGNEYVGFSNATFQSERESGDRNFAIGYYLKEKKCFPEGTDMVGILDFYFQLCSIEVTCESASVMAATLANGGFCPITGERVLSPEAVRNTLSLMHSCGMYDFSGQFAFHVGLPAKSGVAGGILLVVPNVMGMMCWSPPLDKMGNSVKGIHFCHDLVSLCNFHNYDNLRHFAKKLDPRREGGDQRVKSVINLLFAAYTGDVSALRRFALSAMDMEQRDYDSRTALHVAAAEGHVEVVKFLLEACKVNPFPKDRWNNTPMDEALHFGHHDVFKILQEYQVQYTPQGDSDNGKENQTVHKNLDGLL
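Assay buffer: 45 mM KH2PO4 pH 8.2, 0.02% Tween-20. hKGA acts on L-glutamine (1 mM solution added); product glutamate is reported by an oxidase/peroxidase Amplex Red coupling, with fluorescence taken at baseline and 30 min.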
PINK1 modulator = A Quantitative High throughput Screen to Identify Chemical Modulators of PINK1 Expression. PINK1 immunofluorescence, high-content cytometry, 24 h. Potency, µM (top dose mostly 76.6 µM), for inactives: top-dose activation (PINK1 increase), usual class: activators. 410,000 compounds, 0.2% hits. AID 624263, 2012; active = well fitted activation curve with a large enough effect; inconclusive = small, poorly fitted or top-dose-only effect; cell line not stated here; note: potency is the fitted concentration of half-maximal effect; % of control where 0% means no effect; nearly all actives have a fitted effect of over 65% in size
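Compound titrations (5 concentrations, 24 h) on a stable cell line; DMSO and CCCP controls. Endpoint: fixed-cell PINK1 immunofluorescence with mitochondrial, cell and nuclear markers, scanned by microplate cytometer.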
Vif-A3F inh = qHTS for Inhibitors of Vif-A3F Interactions: qHTS; HeLa A3F-eYFP + Vif (tagged APOBEC3F with the HIV-1 protein that degrades it), YFP fluorescence increase; Potency, µM (top dose mostly 46.1 µM), for inactives: at the top dose activity, negative = active; 390,000 compounds, 0.2% hits; note: potency is the fitted concentration of half-maximal effect; % of control where 0% means no effect; nearly all actives have a fitted effect of over 65% in size
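HeLa cells stably expressing A3F-eYFP plus Vif, plated and incubated overnight at 37 deg C, then exposed to compounds overnight at 37 deg C. Blocked degradation read as raised yellow fluorescence (Ex 488/Em 500-530).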
Epigenetic reg = Quantitative High-Throughput Screen for Regulators of Epigenetic Control | Potency, µM (top dose mostly 53.9 µM), without a hit: at the highest dose GFP activation, hits mostly activators | murine LDR cells, GFP reporter derepression, 30 h | 280,000 compounds, 0.2% hits; note: potency is the fitted concentration of half-maximal effect; % of control where 0% means no effect; nearly all actives have a fitted effect of over 60% in size
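Readout is the number of GFP-expressing murine LDR cells, counted by cytometry following washing. Cells were treated with compound for 30 h at 37 C; the stably integrated CMV-GFP locus is normally silent.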
Parental c127i = Parental Cell Counter Screen Assay for Epigenetic Modulators: Hit Validation. 60 compounds, 20% hits. mouse c127i parental cells, fluorescent cell count, 30 h. Potency, µM, inactives show top-dose fluorescent cell count, most hits filed as activators. shares compounds with Epigenetic reg
HCC4017 viab = HCC4017 Cell Viability Secondary Assay for qHTS Assay for Epigenetic Modulators; shares compounds with Epigenetic reg; HCC4017 NSCLC viability, CellTiter-Glo ATP luminescence, 72 h; Potency, µM (highest dose often 46.1 µM), for inactives: at the highest dose activity change, negative = cytotoxicity, usual class: cytotoxic; 45 compounds, 30% hits; AID 493071, 2011
H358 tox = H358 Cell Viability Secondary Assay for qHTS Assay for Epigenetic Modulators: Round 2; 45 compounds, 30% hits; Potency, µM (series often up to 46.1 µM), for inactives: top-dose activity change, negative = viability loss, hits mostly cytotoxic; shares compounds with Epigenetic reg; H358 NSCLC viability, ATP luminescence, 72 h
* hit, by the source's call; ? = inconclusive; . = no result given; [ ] = another dose, or the depositor's remark. Compounds with a hit are over-represented: about 0.7% of the library has one in this group of screens. Unless noted, calls come from the whole dose curve; as a rule, active = well fitted curve in the direction sought with a large enough effect; inconclusive = small, poorly fitted or top-dose-only effect, or another doubt; inactive = no such curve, though single readings can be large; an effect the other way counts as inactive or inconclusive.

SMILES	Vif-APOBEC3G blk	GLS inhibitor	PINK1 modulator	Vif-A3F inh	Epigenetic reg	Parental c127i	others
COc1ccc2c(C)cc(SCC(=O)N(C)C3CCS(=O)(=O)C3)nc2c1 (stereo not drawn)	?	1%	-1%	11µM*	10µM*	?	HCC4017 viab=-14%;H358 tox=-8%
O=C1C=C(Nc2ccc(Cl)cc2)C(=O)N1c1ccc(Cl)cc1	-15%	-8%	35µM*	?	10µM*	?	HCC4017 viab=-3%;H358 tox=14%
Cc1c(C(=O)NCC2(N3CCOCC3)CCCCCC2)cnn1-c1nccc(-c2ccccc2F)n1	.	.	-1%	.	.	.
S=C(Nc1ccccc1)c1ccccn1	?	18%	2%	-1%	5.6µM*	22µM*	HCC4017 viab=-27%;H358 tox=-17%
CCS(=O)(=O)c1nn2c(N)c(/C=C3/C=CC(=O)C(OC)=C3)c(=O)nc2s1	-8%	29%	-1%	20µM*	1%	.
O=C(c1cccc(Cn2cccn2)c1)N1CCC(n2c(C3CCCO3)nc3cc(C(F)(F)F)ccc32)CC1 (stereo not drawn)	.	.	0%	.	.	.
CC(=O)N[C@@H](CSC(=O)[C@]1([C@@H](O)C(C)C)NC(=O)[C@H](C)[C@@H]1O)C(=O)O	.	.	.	.	?	25µM*
CCNc1ncc2nc(-c3ccccc3)c(=O)n(-c3ccc(OC)cc3)c2n1	.	.	1%	.	.	.
Cc1ccc(OCc2ccoc2C(=O)O)cc1C	-1%	18µM*	0%	0%	-1%	.
Oc1ccccc1C1Nc2cccc3cccc(c23)N1	-6%	8%	1%	0%	7%	.
Cc1ccc(CN2CCOc3ccc(C(C)(O)COc4ccccc4)cc3C2)o1 (stereo not drawn)	.	.	0%	.	.	.
COc1nc(Nc2nc3ccccc3c(=O)[nH]2)nc2ccc(C)cc12	-7%	-24%	9%	1%	?	5%	HCC4017 viab=2.8µM*;H358 tox=3.1µM*
O=C1C(=Cc2ccco2)C(=O)c2ccccc21	-1%	13%	4%	-11%	0%	.
CCN(Cc1ccncc1)Cc1ccc2c(c1)CN(C(=O)c1ccccc1-n1cccn1)CCO2	.	.	0%	.	.	.
CN(C)S(=O)(=O)c1ccc2c(c1)/C(=C/c1cc3c([nH]1)CCCC3)C(=O)N2	?	-2%	?	?	7.9µM*	3.2µM*
CCc1nc2cc(C(=O)N3CCC[C@H]3C(=O)OC)cc(NC(=O)c3ccccc3OC)c2n1C	.	.	0%	.	.	.
CCOc1cc(/C=N/N2CCN(Cc3ccccc3)CC2)ccc1O	-1%	?	2%	-4%	.	.
Cc1ccc(/C=[N+](\[O-])c2ccc(N(C)C)cc2)c2nsnc12	-23%	?	-2%	15%	?	18%	HCC4017 viab=14µM*;H358 tox=28µM*
CCCCCCCC(=O)CC[C@H]1[C@@H](C/C=C/CCCC(=O)OC(C)C)[C@@H](O)C[C@H]1O	.	-4%	.	.	.	.
CCc1nnc(NC(=O)c2cccc(C(=O)Nc3nnc(CC)s3)n2)s1	-2%	-10%	-2%	-12%	2.5µM*	6%	HCC4017 viab=0.5µM*;H358 tox=0.56µM*
COc1ccc(/C=C2\CCc3c2nc2ccccc2c3C(=O)O)cc1OC	0%	11µM*	1%	9%	0%	.
Cc1cc(Cl)cc2c(N=Nc3ccccc3C(=O)O)c(O)[nH]c12	-1%	-8%	1%	1%	.	.
c1ccc2sc(N3CCN(Cc4ccc5c(c4)OCO5)CC3)nc2c1	.	.	.	.	1%	.
O=C(CSc1cccc2cccnc12)N1CCCC1	?	?	-2%	-11%	0%	.	HCC4017 viab=?;H358 tox=-23%
C(=N\Nc1nc(-c2ccccn2)nc2ccccc12)/c1ccccc1	-15%	.	-1%	.	10µM*	5%	HCC4017 viab=0.4µM*;H358 tox=?
SMILES	Vif-APOBEC3G blk	GLS inhibitor	PINK1 modulator	Vif-A3F inh	Epigenetic reg	Parental c127i	others
CCO[C@H]1[C@H](NC(=O)c2cccnc2)c2ccccc2C12CCN(C(=O)c1ccoc1)CC2	.	.	0%	.	.	.
COc1ccc(OC)c(Nc2nc3nonc3nc2N2CCCC(C)C2)c1 (stereo not drawn)	-5%	-4%	?	-9%	?	14µM*
CCCCCCc1cc2cc(-c3nnc(-c4ccc(C)cc4)o3)c(=O)oc2cc1O	?	12%	-1%	?	2.2µM*	.
O=C1CN(c2nc(-c3ccccc3)c3cc(Cl)ccc3n2)c2ccccc2N1	0%	-2%	?	?	?	14%	HCC4017 viab=-26%;H358 tox=?
CCCCCCc1cc2cc(C(=O)Nc3cccc(OC)c3)c(=O)oc2cc1O	0%	7%	?	5%	-1%	.
O=c1c2ccccc2nc(COc2ccccc2)n1/N=C/c1c[nH]c2ccccc12	-10%	7%	?	?	10µM*	5%	HCC4017 viab=?;H358 tox=-27%
CCCCN1/C(=C/c2cccc[n+]2C)Sc2cc(NC(C)=O)ccc21	-13%	0%	1%	-9%	.	.
N#Cc1sc2nc(-c3ccccc3)cc(C(F)(F)F)c2c1N	-13%	-15%	11µM*	?	?	16µM*
CN(C)[C@H]1C(=O)C(C(=O)NCN2CCCC2)=C(O)[C@]2(O)C(=O)C3=C(O)c4c(O)cccc4[C@@](C)(O)[C@H]3C[C@@H]12	.	5µM*	.	.	0%[16.9 µM]	.
COc1ccc(OC)c2sc(NC(=O)CCS(=O)(=O)c3ccccc3)nc12	11µM*	-2%	0%	3%	.	.
Cc1cccc(C(=O)NC(=S)N2CCc3ccccc3C2)c1	1%	11%	3%	8.9µM*	-1%	.
CC(=O)O[C@H]1C[C@@H]2CC[C@@H]3[C@H](CC[C@]4(C)[C@H](OC(C)=O)[C@@H](N5CC[N+](C)(C)CC5)C[C@@H]34)[C@@]2(C)C[C@@H]1N1CC[N+](C)(C)CC1	.	-2%	.	.	.	.
COCCCNC(=O)c1[nH]c2cc(OC)ccc2c1Sc1ccc(C)cc1	4%	3%	1%	-14%	-5%	.
COc1ccc(C(=O)NCCc2nnc3n2CCN(CC2CC=CCC2)CC3)cc1 (stereo not drawn)	.	.	0%	.	.	.
Oc1ccc(/C=N/NC(=S)Nc2cccnc2)c(O)c1	-20%	20%	-2%	0%	-1%	.
COCc1c(C(=O)NC2CCCCC2)cnn1-c1nccc(-c2cc(C)sc2C)n1	.	.	1%	.	.	.

Screening results (PubChem)
